Data on 3 compounds can be found in ChEMBL document CHEMBL1961873, “Compounds: GSK PKIS; Assays: Nanosyn kinase panel” (2012).

Assay [1] has as its target Ribosomal protein S6 kinase alpha-6 (Homo sapiens) (UniProt Q9UK32). Conditions: at 1 µM.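 Also: each value is a mean inhibition of RSK4 from a GSK PKIS panel screen.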
Assay [2] concerns the target T1, Serine/threonine-protein kinase Sgk1 (Homo sapiens) (UniProt O00141).
T1 sequence (whole entry): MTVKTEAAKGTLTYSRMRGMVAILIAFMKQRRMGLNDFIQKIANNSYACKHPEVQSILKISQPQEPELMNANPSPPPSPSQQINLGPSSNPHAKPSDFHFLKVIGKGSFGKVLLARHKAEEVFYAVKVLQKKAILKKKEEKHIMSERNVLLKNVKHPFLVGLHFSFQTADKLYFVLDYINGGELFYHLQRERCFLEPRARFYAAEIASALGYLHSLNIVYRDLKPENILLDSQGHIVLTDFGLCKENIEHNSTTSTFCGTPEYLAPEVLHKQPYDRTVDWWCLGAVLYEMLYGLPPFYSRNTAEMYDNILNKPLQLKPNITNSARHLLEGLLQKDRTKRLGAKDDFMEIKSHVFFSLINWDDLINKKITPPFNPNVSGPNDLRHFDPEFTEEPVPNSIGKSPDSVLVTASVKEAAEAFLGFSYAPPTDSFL
Particulars: at 0.1 µM.

The target in assay [3] is T1, Serine/threonine-protein kinase Sgk1 (Homo sapiens). Conditions: at 1 µM.
The target in assay [4] is T2, Serine/threonine-protein kinase Sgk2 (Homo sapiens) (UniProt Q9HBY8).
T2 sequence (whole entry): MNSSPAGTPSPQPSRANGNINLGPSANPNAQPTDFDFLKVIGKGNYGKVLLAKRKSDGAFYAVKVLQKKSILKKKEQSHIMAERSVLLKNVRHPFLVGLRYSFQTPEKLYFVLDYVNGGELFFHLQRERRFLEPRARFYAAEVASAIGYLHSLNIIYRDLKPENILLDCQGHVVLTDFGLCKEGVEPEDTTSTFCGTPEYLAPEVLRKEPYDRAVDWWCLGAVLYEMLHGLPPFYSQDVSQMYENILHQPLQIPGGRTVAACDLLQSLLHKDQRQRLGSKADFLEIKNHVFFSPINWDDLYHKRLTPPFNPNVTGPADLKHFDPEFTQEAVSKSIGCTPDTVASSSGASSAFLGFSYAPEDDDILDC
Particulars: at 0.1 µM.

Assay [5] concerns the target T2, Serine/threonine-protein kinase Sgk2 (Homo sapiens). Particulars: at 1 µM.
In assay [6] the target is T3, Serine/threonine-protein kinase Sgk3 (Homo sapiens) (UniProt Q96BR1).
T3 sequence (whole entry): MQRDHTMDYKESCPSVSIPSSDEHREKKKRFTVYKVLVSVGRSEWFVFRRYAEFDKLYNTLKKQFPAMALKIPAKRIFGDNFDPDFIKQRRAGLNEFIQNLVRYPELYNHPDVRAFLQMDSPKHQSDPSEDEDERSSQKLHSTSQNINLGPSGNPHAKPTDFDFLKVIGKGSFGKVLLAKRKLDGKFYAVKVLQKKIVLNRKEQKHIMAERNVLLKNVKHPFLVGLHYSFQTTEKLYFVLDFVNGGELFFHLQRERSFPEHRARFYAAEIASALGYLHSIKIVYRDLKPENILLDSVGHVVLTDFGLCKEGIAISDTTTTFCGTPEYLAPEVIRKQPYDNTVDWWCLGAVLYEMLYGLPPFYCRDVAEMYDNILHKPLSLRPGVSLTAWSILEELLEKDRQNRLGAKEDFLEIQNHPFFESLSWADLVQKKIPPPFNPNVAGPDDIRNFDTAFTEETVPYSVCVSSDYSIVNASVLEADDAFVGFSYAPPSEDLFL
Conditions: at 0.1 µM.

Assay [7] addresses T3, Serine/threonine-protein kinase Sgk3 (Homo sapiens). Particulars: at 1 µM.
Assay [8] has as its target 5'-AMP-activated protein kinase catalytic subunit alpha-1 (Homo sapiens) (UniProt Q13131). Conditions: at 0.1 µM.
Assay [9] has the same target. Conditions: at 1 µM.
Assay [10] has as its target 5'-AMP-activated protein kinase catalytic subunit alpha-2 (Homo sapiens) (UniProt P54646). Conditions: at 0.1 µM.
For assay [11] the target is unchanged. Particulars: at 1 µM.
Assay [12] concerns the target T4, NUAK family SNF1-like kinase 1 (Homo sapiens) (UniProt O60285).
T4 sequence (whole entry): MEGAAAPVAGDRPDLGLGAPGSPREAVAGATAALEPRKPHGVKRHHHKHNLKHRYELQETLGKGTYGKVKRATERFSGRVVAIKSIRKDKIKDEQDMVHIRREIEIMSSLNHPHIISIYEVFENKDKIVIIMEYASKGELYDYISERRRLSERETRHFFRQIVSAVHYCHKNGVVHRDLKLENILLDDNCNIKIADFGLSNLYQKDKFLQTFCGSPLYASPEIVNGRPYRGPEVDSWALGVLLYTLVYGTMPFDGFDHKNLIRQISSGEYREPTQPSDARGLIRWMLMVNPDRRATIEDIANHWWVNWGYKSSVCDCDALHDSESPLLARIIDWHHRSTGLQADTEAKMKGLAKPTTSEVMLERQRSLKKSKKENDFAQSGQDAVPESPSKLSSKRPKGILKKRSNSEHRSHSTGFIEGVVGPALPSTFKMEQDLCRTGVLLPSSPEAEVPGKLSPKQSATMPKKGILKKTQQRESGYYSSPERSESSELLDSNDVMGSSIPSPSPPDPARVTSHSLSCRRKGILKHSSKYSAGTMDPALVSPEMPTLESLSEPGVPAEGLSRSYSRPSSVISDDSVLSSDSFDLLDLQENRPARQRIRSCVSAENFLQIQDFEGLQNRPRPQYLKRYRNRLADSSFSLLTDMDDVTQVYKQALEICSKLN
Particulars: at 0.1 µM.

Assay [13] concerns the target T4, NUAK family SNF1-like kinase 1 (Homo sapiens). Conditions: at 1 µM.
Assay [14] concerns the target T5, Serine/threonine-protein kinase BRSK1 (Homo sapiens) (UniProt Q8TDC3).
T5 sequence (whole entry): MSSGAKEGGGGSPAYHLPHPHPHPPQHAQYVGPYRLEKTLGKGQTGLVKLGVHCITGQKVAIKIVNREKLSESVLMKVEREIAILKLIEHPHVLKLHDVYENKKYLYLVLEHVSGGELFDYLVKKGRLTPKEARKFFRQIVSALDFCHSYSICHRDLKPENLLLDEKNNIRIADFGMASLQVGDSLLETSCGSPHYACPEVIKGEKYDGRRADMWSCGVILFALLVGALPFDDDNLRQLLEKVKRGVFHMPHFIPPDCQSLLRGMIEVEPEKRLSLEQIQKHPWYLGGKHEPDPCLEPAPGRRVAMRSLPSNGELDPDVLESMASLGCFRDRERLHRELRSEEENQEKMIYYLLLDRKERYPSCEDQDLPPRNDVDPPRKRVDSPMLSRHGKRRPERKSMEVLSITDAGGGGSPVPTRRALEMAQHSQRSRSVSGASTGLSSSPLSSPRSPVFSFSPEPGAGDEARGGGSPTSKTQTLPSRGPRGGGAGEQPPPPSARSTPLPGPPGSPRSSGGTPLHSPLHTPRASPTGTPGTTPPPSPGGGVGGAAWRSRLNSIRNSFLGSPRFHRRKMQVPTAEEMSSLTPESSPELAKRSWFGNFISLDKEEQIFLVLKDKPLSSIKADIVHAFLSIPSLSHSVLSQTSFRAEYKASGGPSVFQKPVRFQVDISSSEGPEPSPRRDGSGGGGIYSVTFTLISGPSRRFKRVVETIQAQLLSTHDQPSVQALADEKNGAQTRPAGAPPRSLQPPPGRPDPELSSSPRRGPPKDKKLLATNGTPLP
Conditions: at 0.1 µM.

Assay [15] has as its target T5, Serine/threonine-protein kinase BRSK1 (Homo sapiens). Conditions: at 1 µM.
Assay [16] deals with T6, Serine/threonine-protein kinase BRSK2 (Homo sapiens) (UniProt Q8IWQ3).
T6 sequence (whole entry): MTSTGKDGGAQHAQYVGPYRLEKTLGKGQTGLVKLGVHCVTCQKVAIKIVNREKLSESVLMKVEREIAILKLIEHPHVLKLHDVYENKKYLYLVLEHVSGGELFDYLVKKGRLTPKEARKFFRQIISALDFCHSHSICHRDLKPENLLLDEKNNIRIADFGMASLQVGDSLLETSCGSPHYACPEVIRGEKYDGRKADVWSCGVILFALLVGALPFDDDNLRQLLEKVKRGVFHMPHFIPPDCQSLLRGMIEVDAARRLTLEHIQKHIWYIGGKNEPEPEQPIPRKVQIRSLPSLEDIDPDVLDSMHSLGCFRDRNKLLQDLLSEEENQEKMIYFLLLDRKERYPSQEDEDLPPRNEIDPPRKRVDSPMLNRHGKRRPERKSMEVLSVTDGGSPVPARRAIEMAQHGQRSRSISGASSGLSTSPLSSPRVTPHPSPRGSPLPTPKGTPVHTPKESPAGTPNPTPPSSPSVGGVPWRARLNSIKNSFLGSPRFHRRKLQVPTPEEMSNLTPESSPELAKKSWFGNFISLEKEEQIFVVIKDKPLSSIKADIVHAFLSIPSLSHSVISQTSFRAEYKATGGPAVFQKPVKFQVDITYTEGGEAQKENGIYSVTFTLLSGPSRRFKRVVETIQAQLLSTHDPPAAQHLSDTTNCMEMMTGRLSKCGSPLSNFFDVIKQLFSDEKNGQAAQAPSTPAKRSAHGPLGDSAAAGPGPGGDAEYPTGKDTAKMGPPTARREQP
Particulars: at 0.1 µM.

Assay [17] has as its target T6, Serine/threonine-protein kinase BRSK2 (Homo sapiens). Conditions: at 1 µM.
The target in assay [18] is Calcium/calmodulin-dependent protein kinase type 1D (Homo sapiens) (UniProt Q8IU85). Particulars: at 0.1 µM.
Sequence of Calcium/calmodulin-dependent protein kinase type 1D (Homo sapiens) (Q8IU85 whole entry, looked up): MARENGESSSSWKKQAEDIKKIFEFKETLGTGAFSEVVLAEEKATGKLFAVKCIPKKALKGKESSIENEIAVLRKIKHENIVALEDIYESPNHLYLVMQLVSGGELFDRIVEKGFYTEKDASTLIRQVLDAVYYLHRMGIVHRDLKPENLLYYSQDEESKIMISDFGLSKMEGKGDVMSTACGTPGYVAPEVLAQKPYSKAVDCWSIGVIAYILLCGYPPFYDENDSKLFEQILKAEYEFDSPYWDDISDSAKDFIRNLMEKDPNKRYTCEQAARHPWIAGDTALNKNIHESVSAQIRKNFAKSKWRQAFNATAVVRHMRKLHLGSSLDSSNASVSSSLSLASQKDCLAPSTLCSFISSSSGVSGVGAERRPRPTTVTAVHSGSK
Assay [19] shares this target. Conditions: at 1 µM.
Assay [20] addresses Calcium/calmodulin-dependent protein kinase type II subunit alpha (Homo sapiens) (UniProt Q9UQM7). Particulars: at 0.1 µM.

Structures are written as SMILES.

Sequence of Ribosomal protein S6 kinase alpha-6 (Homo sapiens) (Q9UK32 whole entry): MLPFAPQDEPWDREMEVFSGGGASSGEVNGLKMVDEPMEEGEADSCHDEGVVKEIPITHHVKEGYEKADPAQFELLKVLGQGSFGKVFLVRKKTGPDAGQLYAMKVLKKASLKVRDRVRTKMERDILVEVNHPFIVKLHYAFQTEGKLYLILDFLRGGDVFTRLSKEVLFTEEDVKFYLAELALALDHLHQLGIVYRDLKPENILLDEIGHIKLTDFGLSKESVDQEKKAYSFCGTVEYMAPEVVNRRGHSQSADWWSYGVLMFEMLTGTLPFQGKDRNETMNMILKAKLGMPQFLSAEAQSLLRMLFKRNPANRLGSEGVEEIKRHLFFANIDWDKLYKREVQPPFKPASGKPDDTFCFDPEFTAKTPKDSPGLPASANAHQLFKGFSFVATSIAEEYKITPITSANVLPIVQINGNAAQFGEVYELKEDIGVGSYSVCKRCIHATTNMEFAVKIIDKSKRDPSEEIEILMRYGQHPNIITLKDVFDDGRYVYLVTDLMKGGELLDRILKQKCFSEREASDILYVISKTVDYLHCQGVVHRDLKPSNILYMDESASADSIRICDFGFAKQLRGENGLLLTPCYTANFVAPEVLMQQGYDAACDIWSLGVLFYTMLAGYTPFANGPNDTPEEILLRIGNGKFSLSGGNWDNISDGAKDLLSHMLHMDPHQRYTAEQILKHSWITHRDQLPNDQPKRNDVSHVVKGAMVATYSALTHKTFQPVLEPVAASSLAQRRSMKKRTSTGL
Sequence of 5'-AMP-activated protein kinase catalytic subunit alpha-1 (Homo sapiens) (Q13131 whole entry, looked up): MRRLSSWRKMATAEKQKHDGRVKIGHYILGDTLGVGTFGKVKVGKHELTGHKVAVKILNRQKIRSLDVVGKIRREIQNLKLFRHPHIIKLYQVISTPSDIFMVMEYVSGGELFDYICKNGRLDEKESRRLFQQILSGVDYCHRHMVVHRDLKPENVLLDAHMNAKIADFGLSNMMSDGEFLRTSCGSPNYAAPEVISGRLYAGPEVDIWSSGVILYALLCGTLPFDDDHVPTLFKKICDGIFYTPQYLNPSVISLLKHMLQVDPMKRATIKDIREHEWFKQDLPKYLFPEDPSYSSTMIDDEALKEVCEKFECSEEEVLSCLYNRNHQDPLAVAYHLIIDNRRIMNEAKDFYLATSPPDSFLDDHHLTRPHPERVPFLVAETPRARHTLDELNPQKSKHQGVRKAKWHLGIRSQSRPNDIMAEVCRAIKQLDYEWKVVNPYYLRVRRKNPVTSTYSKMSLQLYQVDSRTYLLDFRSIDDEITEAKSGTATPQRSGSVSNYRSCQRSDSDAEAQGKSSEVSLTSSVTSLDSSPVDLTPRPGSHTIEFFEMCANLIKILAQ
Sequence of 5'-AMP-activated protein kinase catalytic subunit alpha-2 (Homo sapiens) (P54646 whole entry, looked up): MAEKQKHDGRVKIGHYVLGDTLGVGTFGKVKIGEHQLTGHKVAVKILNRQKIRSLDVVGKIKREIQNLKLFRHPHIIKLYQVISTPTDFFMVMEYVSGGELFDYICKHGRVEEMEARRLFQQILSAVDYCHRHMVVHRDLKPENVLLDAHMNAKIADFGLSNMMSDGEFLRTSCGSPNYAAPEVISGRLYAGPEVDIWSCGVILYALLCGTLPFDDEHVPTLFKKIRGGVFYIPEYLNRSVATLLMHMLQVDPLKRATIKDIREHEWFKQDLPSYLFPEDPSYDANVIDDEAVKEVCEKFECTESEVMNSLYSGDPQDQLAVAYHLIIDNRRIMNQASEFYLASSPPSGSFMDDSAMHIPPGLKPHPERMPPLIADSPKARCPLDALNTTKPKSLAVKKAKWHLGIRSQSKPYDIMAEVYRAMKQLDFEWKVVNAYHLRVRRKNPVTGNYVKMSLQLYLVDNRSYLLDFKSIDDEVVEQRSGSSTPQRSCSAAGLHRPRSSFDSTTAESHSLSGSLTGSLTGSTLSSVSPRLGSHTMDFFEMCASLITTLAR
Sequence of Calcium/calmodulin-dependent protein kinase type II subunit alpha (Homo sapiens) (Q9UQM7 whole entry): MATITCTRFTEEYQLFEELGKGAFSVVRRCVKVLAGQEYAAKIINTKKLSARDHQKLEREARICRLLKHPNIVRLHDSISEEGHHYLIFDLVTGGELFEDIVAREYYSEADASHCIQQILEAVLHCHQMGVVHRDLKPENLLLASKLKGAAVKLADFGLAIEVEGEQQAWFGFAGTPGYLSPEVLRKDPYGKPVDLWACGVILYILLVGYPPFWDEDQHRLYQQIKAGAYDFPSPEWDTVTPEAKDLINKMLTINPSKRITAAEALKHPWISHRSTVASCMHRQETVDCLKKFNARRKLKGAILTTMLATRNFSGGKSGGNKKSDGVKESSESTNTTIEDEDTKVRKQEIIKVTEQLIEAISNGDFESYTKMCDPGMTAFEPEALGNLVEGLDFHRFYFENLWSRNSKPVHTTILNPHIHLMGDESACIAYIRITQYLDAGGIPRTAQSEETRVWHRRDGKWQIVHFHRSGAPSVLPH

Turning to `COc1cc2ncn(-c3cc(OCc4ccccc4C(F)(F)F)c(C(N)=O)s3)c2cc1OC`, the inhibition in assay [1] is 23.6%; in assay [2], 3.02%; in assay [3] it was 1.49%; in assay [4], 6.11%; in [5], 0.81%; in assay [6], 3.87%. For the same compound, the inhibition in [7] worked out at 1.64%; in assay [8], 5.52%; in [9], 19.1%; in assay [10], 2.61%; in assay [11], 6.24%; in [12], 21.7%. Further, the inhibition in assay [13] is 65.5%; in assay [14], 6.7%; in [15], 41.1%; in assay [16] it was 14.8%; in assay [17] it was 52.4%; in assay [18] it was -0.86%. Besides, the inhibition is -1.9% in [19] and 2.39% in assay [20].

For the compound `N#Cc1c(NC(=O)c2cccc3ccccc23)sc2c1CCCC2`, the inhibition in assay [1] was determined as 1.27%; in [2] it was 3.76%; in assay [3], 0.45%; in assay [4], 1.09%; in assay [5], 1.34%; in [6] it was 1.65%. Further, the inhibition turned out to be 2.42% in [7]; 1.14% in assay [8]; 2.66% in assay [9]; 3.83% in assay [10]; 5.58% in assay [11]; 1.58% in assay [12]. In addition, the inhibition was 2.23% in assay [14]; 3.56% in assay [15]; 1.18% in [16]; 6.1% in [17]; 1.08% in assay [18]; 2.77% in [19]. In assay [20], the inhibition was found to be 1.29%.

For the compound `CCn1c(-c2nonc2N)nc2cncc(C(=O)N3CCNCC3)c21`, the inhibition in [1] is 2.55%; in assay [2], 1.92%; in [3] it was 4.77%; in assay [4], 3.56%; in assay [5], 4.56%; in [6], 5.25%. Besides, the inhibition in [7] was 6.39%; in assay [8], 3.24%; in assay [9], 4.88%; in assay [10], 8.15%; in assay [11], 3.25%; in [12], -0.04%. Also, the inhibition in [13] was 2.51%; in assay [14], 2.38%; in assay [15] it was -2.27%; in [16] it was -0.27%; in [17], 2.15%; in assay [18], 0.79%. Besides, the results for the inhibition in assay [19] and in assay [20] were 2.87% and 4.62%, respectively.

One may read the inhibition as the drop in the measured response relative to a control, in per cent.
